Only some compounds are listed: those with a hit (about 21% of all), similar ones and a draw of the others.
CHX counter: counter-screen for Shiga toxin inhibitors: cycloheximide protein synthesis inhibition; cell reporter, cycloheximide protein synthesis inhibition counterscreen; max response, %; 300,000 compounds, 12% hits; in the data active means max response mostly above about 13%, no sharp cut-off; inactive means mostly below about 14%; further: read at 38.3 µM for the half of the compounds with a filed dose
Shiga toxin inh: blocks Shiga toxin action in Vero cells; Vero cells, Shiga toxin protein synthesis inhibition reporter; inhibition, % at 38.7 µM; 290,000 compounds, 9.2% hits; AID 2315; in the data active means inhibition mostly above about 28%, no sharp cut-off; inactive means mostly below about 43%
NS1 function inh: blocks influenza NS1 protein function; Potency, µM (highest dose often 46.1 µM); 270,000 compounds, 0.4% hits; AID 2326; further: actives are rising curves; nearly all actives have a fitted effect of over 50% in size
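S. cerevisiae expressing influenza A NS1, grown in glucose, washed, then diluted 1:100 into pH 6.0 -URA galactose medium with 23 nl compound. Growth recovery read as OD600; NS1-free strain serves as control.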
Pf growth 96h: P. falciparum growth inhibition at 96 hour, primary screen for plastid delayed-death inhibitors. P. falciparum luciferase reporter growth, 96 h. Potency, µM (doses to about 28.7 µM), actives largely listed as inhibitors. 320,000 compounds, 6.9% hits; active means well fitted inhibition curve with a large enough effect; inconclusive means small, poorly fitted or top-dose-only effect, or another doubt; inactive means no such curve, though single readings can be large or run the other way
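P. falciparum expressing integrated firefly luciferase grown in erythrocytes (2% hematocrit, 0.05% parasitemia final) with compounds for 96 hours at 37 C, 5% CO2. Growth inhibition read as loss of luminescence after adding luciferase detection reagent.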
SARS PLpro yeast: blocks SARS-CoV papain-like protease in a yeast assay | S. cerevisiae expressing SARS-CoV PLpro, growth rescue | Potency, µM (titrated, usually from 32.9 µM), usual class: activators | 330,000 compounds, 0.19% hits | AID 485353; further: nearly all actives have a fitted effect of over 55% in size
Pf growth 48h: P. falciparum growth inhibition at 48 hours (one generation); P. falciparum luciferase growth in erythrocytes, 48 h; Potency, µM (highest dose often 28.7 µM), usual class: inhibitors; 310,000 compounds, 5.9% hits; AID 504832; active means well fitted inhibition curve with a large enough effect; inconclusive means small, poorly fitted or top-dose-only effect, or another doubt; inactive means no such curve, though single readings can be large or run the other way
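Here the parasites carry a stable luciferase gene and grow inside erythrocytes in Albumax-based RPMI medium with compound for one erythrocytic cycle. Activity is scored as loss of luminescent signal.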
Numbers stand for hits; . = inactive; ? = inconclusive; / = not tested or not shown; + = active, no number; [ ] = another dose, or the depositor's remark. Unless noted, the call rests on the fitted dose curve.

SMILES | CHX counter | Shiga toxin inh | NS1 function inh | Pf growth 96h | SARS PLpro yeast | Pf growth 48h
CSc1ccccc1NC(=O)COC(=O)c1ccccc1O | . | . | / | . | . | .
Cc1ccc(NC(=O)CSc2nnc(C(F)(F)F)n2C)cc1[N+](=O)[O-] | . | . | . | . | . | .
O=C(CSc1ncnc2ccccc12)Nc1cccc(S(=O)(=O)N2CCOCC2)c1 | . | . | / | ? | . | .
O=C(CSc1nnc(CNC(=O)c2cccs2)o1)Nc1ccc(Br)cc1 | . | . | . | 13µM | . | .
Cc1ccccc1NC(=S)c1ccc2ccccc2n1 | 48 | 97 | . | . | . | .
CC(C)(C)c1cc(C(=O)NNc2cccc(Cl)c2)n(Cc2ccccc2)n1 | 20 | 46 | . | ? | . | ?
CCCCCn1cnc2sc(CC)cc2c1=O | 66.2 | + | . | . | . | .
COc1ccc(C2/C=C\CN(Cc3ccccc3)CC(=O)N2Cc2ccc(F)cc2)cc1 (configuration not stated) | . | . | / | / | / | /
CCN(CC)C(=O)CSC(=Nc1ccccc1F)NC#N | 22 | 73 | . | . | . | .
Cc1ccc([N+](=O)[O-])cc1S(=O)(=O)Nc1ccc(N2CCOCC2)cc1 | . | . | / | . | . | .[5.75 µM]
COc1ccccc1C(=O)NNS(=O)(=O)c1ccc(F)cc1 | . | / | . | 4.1µM | . | .
Cc1ccc(S(=O)(=O)N2CCOCC2)cc1NC(=O)CSc1nnnn1C | . | . | / | . | . | .
O=C1CCCC(=O)N1c1ccc(NCCOCCO)c([N+](=O)[O-])c1 | . | . | / | . | . | .
O=C(CNS(=O)(=O)c1c(Cl)cccc1Cl)OCc1csc(-c2ccccc2)n1 | 18 | . | . | . | . | .
O=C(COc1ccccc1)Nc1ccccc1Oc1ccccc1 | . | . | . | . | . | .
Nc1ccc2c(c1)OC1(CCCCC1)O2 | . | . | / | . | . | .
CCOC(=O)N1CCC(NC(=O)CC2C(=O)NCCN2Cc2ccccc2F)CC1 (configuration not stated) | . | . | . | . | . | .
COc1ccc(C2=Nn3c(nnc3-c3ccc(OC)c(OC)c3)SC2)c(OC)c1 | . | . | / | / | / | /
COc1ccccc1NC(=O)/C(=C\c1cccnc1)NC(=O)c1ccccc1 | . | . | . | . | . | .
CC(=O)Oc1ccc2ccccc2c1C(NC(=O)C(C)C)c1cccc([N+](=O)[O-])c1 (configuration not stated) | . | . | . | / | . | 1.9µM
CCc1cc2c(=O)n(CC(=O)NCCc3ccc(OC)c(OC)c3)cnc2s1 | . | . | . | ? | . | .
COc1cc2c(cc1OC)[C@]13CC[N@+]4(C)CC5=CCO[C@H]6CC(=O)N2[C@@H]1C6[C@@H]5C[C@]34O (some centres not stated) | / | / | . | / | / | /
CCOc1ccc([C@@H]2CC=C(C(=O)O)CN2S(=O)(=O)c2ccc(C)cc2)cc1 | / | / | / | ? | . | ?
CCc1ccc(OCC(=O)NNC(=O)C2CCC2)cc1 | / | / | / | ? | . | .
O=C(C1=C[C@@H](c2csc3ccccc23)C[C@@H](OCc2ccc(CO)cc2)O1)N1CCOCC1 | 10.8 | . | . | ? | . | ?
SMILES | CHX counter | Shiga toxin inh | NS1 function inh | Pf growth 96h | SARS PLpro yeast | Pf growth 48h
COc1cccc(-c2nnc(NC(=O)Cc3cccs3)s2)c1 | 22 | . | . | . | . | .
Cn1c(CN2CCCCC2)nc2cc(NC(=O)c3cccs3)ccc21 | 28.5 | 43.0 | . | . | . | 10.4µM
O=C(/C=C/c1ccco1)NC1=NCCS1 | 61.1 | 42.7 | . | ? | . | .
COc1ccc(-n2c(C)cc(C(=O)Cn3nnc4ccccc4c3=O)c2C)cc1 | 15 | . | . | . | . | ?
Cc1ccc(NC(=O)CN2C(=O)N/C(=C/c3ccccc3OCc3cccc(C(=O)O)c3)C2=O)cc1 | 43.2 | 47.6 | . | . | . | .
Cc1ccc(NC(=O)C2CC(=O)N(Cc3ccccc3)C2)cc1S(=O)(=O)N1CCCCCC1 (configuration not stated) | . | . | . | 11.7µM | . | ?
CCC(=O)NC(Nc1sc2c(c1C(=O)OC)CCN(C)C2)(C(F)(F)F)C(F)(F)F | . | . | . | ? | . | ?
N/C(=N\OC(=O)CC(c1ccccc1)c1ccccc1)c1cccnc1 | . | . | . | . | . | ?
COc1ccccc1N1CCN(C(=O)c2ccccc2N(C)S(=O)(=O)c2ccc(C)cc2)CC1 | . | . | . | ? | . | 10µM
COc1ccc(-c2cc(C(=O)Nc3cccc(Cl)c3)no2)cc1 | 42.4 | 85.2 | . | . | . | .
O=C(Nc1nnc(CCN2CCCCC2)s1)c1ccccc1Cl | . | . | / | . | . | .
Cc1ccc(S(=O)(=O)CCC(=O)OCC(=O)Nc2cc(F)ccc2C)cc1 | / | / | / | . | . | .
COc1ccc(CCN2C(=O)CSC2=S)cc1OC | . | . | . | ? | . | .
COc1ccc([N+](=O)[O-])cc1NC(=O)C(C)OC(=O)CC1CCCC1 (configuration not stated) | / | / | / | . | . | ?
O=c1oc2c(-c3cccc(F)c3)cc(O)cc2s1 | . | . | . | . | . | .
Cc1ccc(C)c(NC(=O)CN2C(=O)COc3ccc(S(=O)(=O)N4CCCC4)cc32)c1 | . | . | . | . | . | ?
COc1ccc(NC(=O)COC(=O)c2cccn2C)cc1S(=O)(=O)N1CCCCC1 | / | / | / | / | . | /
CC1CCC(NC(=O)CN2C(=O)c3cccnc3Oc3ccc(Cl)cc32)CC1 (configuration not stated) | 16 | . | . | . | . | ?
COc1ccccc1CNc1cc(-c2ccccc2)ccc1OC | . | . | . | 9.3µM | . | ?
Cc1nnc(N2CCC(C(=O)N3CCCCCC3)CC2)c2nn(-c3ccc(Cl)cc3)c(C)c12 | . | . | . | . | . | ?
CCOCCCNC(=S)Nc1ccc2nc3n(c(=O)c2c1)CCCCC3 | . | . | / | . | . | .
CCCCn1c2c(c(=N)c3c1CCC3)CCC2 | . | . | . | 0.033µM | ? | 0.15µM
O=C(CCC1CCCN(C(=O)c2cncs2)C1)NCc1ccc(F)c(F)c1 (configuration not stated) | . | . | . | 8.3µM | . | .
Cn1c(=NC(=O)c2ccccc2[N+](=O)[O-])sc2cccc(F)c21 | 63.3 | 162.0 | . | . | . | .
COc1ccc(-c2cc(=O)c3c(O)cc(O)c(-c4cc(-c5cc(=O)c6c(O)cc(OC)cc6o5)ccc4OC)c3o2)cc1 | . | . | / | / | / | /
SMILES | CHX counter | Shiga toxin inh | NS1 function inh | Pf growth 96h | SARS PLpro yeast | Pf growth 48h
CCN(CC)C(=O)c1cc2c(=O)n3cccc(C)c3nc2s1 | 27 | . | . | . | . | .
CCN(CC)C(=O)Cn1cc(SCC(=O)NC)c2ccccc21 | . | . | / | 12µM | . | .
Cc1nn(Cc2ccccc2)c2c1C(c1cccc(Cl)c1)C(C#N)=C(N)O2 (configuration not stated) | . | . | . | ? | . | /
CCOC(=O)c1oc2ccccc2c1NC(=O)c1ccc(Cl)s1 | . | . | . | . | . | .
Oc1ccc(-c2nccc(-c3ccccn3)n2)cc1 | 80.8 | 88.4 | . | . | . | .
COc1cccc(Cn2cc(C)cc(NC(=O)NCc3ccccc3)c2=O)c1 | 14.6 | / | . | ? | . | .
